{"source": "PubChem BioAssay AID1259398", "about": "(Fisher Drug Discovery Resource Center, 2018)", "note": "Where “and” joins values, the source holds several entries; their conditions need not be identical. Identical values can stand only once. About 230 (0.079%) of roughly 290,000 compounds were called active. Rule as the data show it: active = inhibition above about 40%; inactive = the rest. Shown is part of a subset that was picked to be rich in actives."}
{"biological_target": "Cyclic GMP-AMP synthase (Homo sapiens) (UniProt Q8N884)", "sequence (Q8N884 whole entry, looked up)": "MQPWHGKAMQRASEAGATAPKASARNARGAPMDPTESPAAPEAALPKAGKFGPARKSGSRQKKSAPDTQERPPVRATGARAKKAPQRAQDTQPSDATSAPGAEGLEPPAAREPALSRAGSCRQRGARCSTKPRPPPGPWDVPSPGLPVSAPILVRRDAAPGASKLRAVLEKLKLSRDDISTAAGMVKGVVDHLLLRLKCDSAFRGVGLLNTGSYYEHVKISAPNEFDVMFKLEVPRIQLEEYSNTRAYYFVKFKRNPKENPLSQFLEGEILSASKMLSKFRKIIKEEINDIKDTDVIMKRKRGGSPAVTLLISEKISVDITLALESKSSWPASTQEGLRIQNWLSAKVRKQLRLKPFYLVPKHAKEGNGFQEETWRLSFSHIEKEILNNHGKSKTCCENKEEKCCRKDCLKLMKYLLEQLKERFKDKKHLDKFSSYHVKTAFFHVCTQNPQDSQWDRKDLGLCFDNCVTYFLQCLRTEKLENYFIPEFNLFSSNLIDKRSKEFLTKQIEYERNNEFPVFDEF", "experiment": "Biochemical Kinase-Glo luminescence primary assay, human cyclic GMP-AMP synthase inhibition (AID 1259398);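 also: 0% = vehicle reaction and 100% = reaction without DNA for no activity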", "settings": "recombinant h-cGAS, ATP depletion, at 12.5 µM, active compounds read high"}
{"smiles": "O=C(O)c1cc(-c2ccco2)nn1-c1ccccc1Cl", "inhibition": "-7.88% (inactive)"}
{"smiles": "CN(C)c1ccc(N2CC(=O)C(c3nc(-c4cccc(Cl)c4)cs3)C2=N)cc1", "note": "(centres undefined)", "inhibition": "148% (active)"}
{"smiles": "CCCCCN(CC(=O)N(CCCC)Cc1cccn1Cc1ccc(Br)cc1)C(=O)c1ccc2c(c1)OCO2", "inhibition": "-1.37% (inactive)"}
{"smiles": "CC(C)Nc1ccc(C(=O)N[C@H](C)C(C)(C)C)cn1", "inhibition": "-9.34% (inactive)"}
{"smiles": "O=C(NCc1n[nH]c(=S)n1C1CC1)c1noc2c1CCCC2", "inhibition": "-5.91% (inactive)"}
{"smiles": "Cc1cc(C(=O)N2CCC(N(C)C)C2)ccc1NC(=O)c1ccco1", "note": "(centres undefined)", "inhibition": "-11.4% (inactive)"}
{"smiles": "O=C(NNc1cccc(Cl)c1)[C@@H]1CCCN1c1nccc(Nc2ccccc2)n1", "inhibition": "-0.74% (inactive)"}
{"smiles": "CN1CCN(C(=O)c2cc(COc3ccc(-n4cncn4)cc3)on2)CC1c1ccccc1", "note": "(centres undefined)", "inhibition": "-7.12% (inactive) and -3.64% (inactive)"}
{"smiles": "CCn1nc(C(=O)O)c2c1CCC(N(C)CCn1ccnc1C)C2", "note": "(centres undefined)", "inhibition": "-7.94% (inactive)"}
{"smiles": "CC(C)(C)c1cc2nc(-c3ccccc3)cc(C(=O)NC3CCCCNC3=O)n2n1", "note": "(centres undefined)", "inhibition": "1.91% (inactive) and -3.83% (inactive)"}
{"smiles": "O=C(O)CCCc1ccc(Br)s1", "inhibition": "74.1% (active)"}
{"smiles": "Cn1cc(CN2CCN(c3ccc(Cl)cn3)CC2)c(-c2ccc3c(c2)OCCO3)n1", "inhibition": "-7.9% (inactive)"}
{"smiles": "CC1c2ccsc2CCN1C(=O)Cc1csc(-c2ccsc2)n1", "note": "(centres undefined)", "inhibition": "-10.7% (inactive)"}
{"smiles": "Cc1cccc(S(=O)(=O)N2CCN(c3cc(-n4ccnc4)nc(C)n3)CC2)c1", "inhibition": "-1.12% (inactive)"}
{"smiles": "Cc1n[nH]c(=O)c2c(NC(=O)CSc3nnc(C)n3C3CC3)oc(C)c12", "inhibition": "-6.69% (inactive)"}
{"smiles": "COc1cc(C(=O)Nc2oc3ccccc3c(=O)c2-c2ccccc2)cc(OC)c1OC", "inhibition": "-4.49% (inactive)"}
{"smiles": "Cc1cc(Nc2ccc3c(n2)C(=O)N(CC(=O)NCCCn2ccnc2)C3)n(C)n1", "inhibition": "-11.5% (inactive)"}
{"smiles": "CC(Cn1cncn1)NC(=O)C1CCN(C)C(=O)C1", "note": "(centres undefined)", "inhibition": "-9.85% (inactive)"}
{"smiles": "N#Cc1cccc(NC(=O)CN(Cc2ccco2)Cc2cccs2)c1", "inhibition": "-0.473% (inactive)"}
{"smiles": "N#CC1C(=N)C(C#N)(C#N)C(c2ccco2)C2CCCC=C12", "note": "(centres undefined)", "inhibition": "-7.43% (inactive)"}
{"smiles": "O=C(C=Cc1ccc(Br)o1)NC1CCCCCC1", "inhibition": "-5.99% (inactive)"}
{"smiles": "N#Cc1ccsc1NC(=O)c1cc(Cl)c2c(c1)OCO2", "inhibition": "0.691% (inactive)"}
{"smiles": "COc1cc(CN(C)C(=O)c2cc(N3CCN(c4cccc(C(F)(F)F)c4)CC3)nc3ccccc23)cc(OC)c1OC", "inhibition": "-6.59% (inactive)"}
{"smiles": "Cc1cc(C(=O)O)ccc1S(=O)(=O)N(C)c1cc(F)ccc1F", "inhibition": "-8.29% (inactive)"}
{"smiles": "OC(COCc1ccco1)CN(Cc1ccccc1)C1CC1", "note": "(centres undefined)", "inhibition": "1.45% (inactive)"}
{"smiles": "CCOc1ccc(N2CCN(C(=O)CCc3ccccc3)C(C)C2=O)cc1", "note": "(centres undefined)", "inhibition": "-2.37% (inactive)"}
{"smiles": "CCOC(=O)C1CCCN(Cn2c(=O)c3ccccc3n3nc(C)cc23)C1", "note": "(centres undefined)", "inhibition": "-0.416% (inactive)"}
{"smiles": "CN1CCN(Cc2cc(F)ccc2-n2cccn2)CC1CCO", "note": "(centres undefined)", "inhibition": "-8.61% (inactive)"}
{"smiles": "COc1cccc(-c2nc(OCc3ccc(F)cc3)nn2-c2cccc(NC(=O)C3CCC3)c2)c1", "inhibition": "-6.9% (inactive)"}
{"smiles": "Cc1nn(C)c(C)c1CN(C(=O)C1CC(=O)N(CC(C)C)C1)C1CC1", "note": "(centres undefined)", "inhibition": "-3.8% (inactive)"}
{"smiles": "CCC(C)(C)NC(=O)[C@H](CC(C)C)N1CC[C@@]2(CCCN2C(=O)CCC(C)=O)C1=O", "inhibition": "0.355% (inactive)"}
{"smiles": "COc1cccc(CSc2nnc(CNC(=O)Nc3cc(C(F)(F)F)cc(C(F)(F)F)c3)n2-c2ccc(C)cc2)c1", "inhibition": "-18% (inactive)"}
{"smiles": "CCc1nc2ccc(C(=O)NCCNC(C)=O)cn2c1N(CC)Cc1cccc(Br)c1", "inhibition": "-6.29% (inactive)"}
{"smiles": "CS(=O)(=O)N1CCC(C(=O)NCc2cc(-c3ccc4c(c3)OCCO4)on2)CC1", "inhibition": "-5.92% (inactive)"}
{"smiles": "Cc1csc(C2CCN(S(=O)(=O)c3ccc(F)cc3Cl)CC2)n1", "inhibition": "-7.52% (inactive)"}
{"smiles": "Cc1ccc(Nc2nc(N3CCN(c4ccc(F)cc4)CC3)nc3nccnc23)c(C)c1", "inhibition": "-2.31% (inactive)"}
{"smiles": "O=[N+]([O-])c1cc(S(=O)(=O)C(F)(F)F)ccc1N1CCCC1", "inhibition": "-6.28% (inactive)"}
{"smiles": "CC(C)n1nccc1NC(=O)CN(C)S(=O)(=O)c1ccc(Cl)s1", "inhibition": "-6.6% (inactive)"}
{"smiles": "O=C(CCNC(=O)C1CC2(CCNCC2)CN1)Nc1nccs1", "note": "(centres undefined)", "inhibition": "-7.06% (inactive)"}
{"smiles": "Cc1cccc(-n2ccc3nc(N4CCCCC4)ncc3c2=O)c1", "inhibition": "-4.1% (inactive)"}
{"smiles": "CCOC(=O)c1cc(-c2ccccc2)sc1NC(=O)CC1CCCC1", "inhibition": "-6.75% (inactive)"}
{"smiles": "COc1cc2c(cc1OC)C(C(C)NS(=O)(=O)c1ccccc1)N(Cc1ccccc1F)CC2", "note": "(centres undefined)", "inhibition": "-1.82% (inactive)"}
{"smiles": "O=C(NCCc1ccccc1)c1cc(NC(=O)C(c2ccccc2)c2ccccc2)ccc1N1CCCCC1", "inhibition": "-3.47% (inactive)"}
{"smiles": "Cc1cccc(Cn2cccc2CN(Cc2ccc(F)cc2)C2CCCCC2)c1", "inhibition": "-1.66% (inactive)"}
{"smiles": "Cc1cc(C)n(CC(=O)N2CC[C@@H]3CN(S(C)(=O)=O)[C@@H]3C2)n1", "inhibition": "66.4% (active)"}
{"smiles": "O=C(NCCc1ccco1)c1ccc2c(c1)OCO2", "inhibition": "1.62% (inactive)"}
{"smiles": "CC(C)CN(CC(C)C)C(=O)c1cccnc1Nc1cccc(C(F)(F)F)c1", "inhibition": "-2.78% (inactive)"}
{"smiles": "CC1CC(=O)C2C=Nc3ccccc3N=C2C1", "note": "(centres undefined)", "inhibition": "-2.79% (inactive)"}
{"smiles": "O=C(OCC(=O)N1CCCC1c1ccc(Cl)c(Cl)c1)C1CCOC1", "note": "(centres undefined)", "inhibition": "-2.27% (inactive)"}
{"smiles": "Clc1ccccc1Cn1ncc2c(N3CCN(CCOc4cccc5ccccc45)CC3)ncnc21", "inhibition": "-10.9% (inactive)"}
{"smiles": "CN1C(=O)[C@]2(C)[C@H](c3ccccc31)[C@@H](C(N)=O)CN2C(=O)CC(C)(C)C", "inhibition": "-2.6% (inactive)"}
{"smiles": "Cc1c(C(=O)N2CCC(Cc3ccccc3)CC2)cnc2c(-c3cccc(C(F)(F)F)c3)cnn12", "inhibition": "-4.43% (inactive)"}
{"smiles": "CC1(C)C(c2ccc(Cl)cc2)=[N+]([O-])C(C)(C)C(c2ccc(Cl)cc2)=[N+]1[O-]", "inhibition": "-4.69% (inactive)"}
{"smiles": "O=C(NC1CCN(c2ccccc2C(=O)NCc2cccc(C(F)(F)F)c2)CC1)c1ccccc1F", "inhibition": "-3.47% (inactive)"}
{"smiles": "Cc1cc(=O)n(-c2ccc(S(=O)(=O)O)cc2C)[nH]1", "inhibition": "-8.43% (inactive)"}
{"smiles": "Cc1ccc(Nc2nc(Nc3cccc(F)c3)nc3nccnc23)cc1Cl", "inhibition": "-0.96% (inactive)"}
{"smiles": "O=C(O)C=Cc1ccc(Br)s1", "inhibition": "-0.785% (inactive)"}
{"smiles": "COCc1c(Br)c(C)nc(OCC(=O)N/N=C\\c2cc(I)c(OCc3ccccc3Cl)c(OC)c2)c1C#N", "inhibition": "-3.7% (inactive)"}
{"smiles": "NC(=O)C1CCCN1C(=O)NC(=O)CSc1ccccc1Cl", "note": "(centres undefined)", "inhibition": "20.8% (inactive)"}
{"smiles": "O=C(c1cnc(-c2ccncc2)nc1)N1CCOC(CCCc2ccccc2)C1", "note": "(centres undefined)", "inhibition": "-8.45% (inactive)"}
{"smiles": "COc1ccc(-n2nnnc2SCCC#N)cc1", "inhibition": "-7.16% (inactive)"}
{"smiles": "O=C1CN(C(=O)C2CCCC2)CC(O)CN1Cc1cccc(F)c1", "note": "(centres undefined)", "inhibition": "11.5% (inactive)"}
{"smiles": "COCCN(CCC(=O)N1CCC(Cc2ccccc2)CC1)c1nc(Cc2cccc(OC)c2)ns1", "inhibition": "-5.55% (inactive)"}
{"smiles": "Cc1[nH]c(/C=C2\\C(=O)Nc3ccc(S(=O)(=O)Cc4c(Cl)cccc4Cl)cc32)c(C)c1C(=O)N1CCC[C@@H]1CN1CCCC1", "inhibition": "63.1% (active)"}
{"smiles": "NC(=O)COc1ccc(C(=O)N2CCCC2CCc2ccccc2)cc1", "note": "(centres undefined)", "inhibition": "-3.77% (inactive)"}
{"smiles": "CN1CCn2nc(C(=O)NC(c3ccccc3)c3ccco3)cc2C1", "note": "(centres undefined)", "inhibition": "-5.91% (inactive)"}
{"smiles": "COCCNC(=O)Cn1nc2c(c1NC(=O)Cc1ccc(F)cc1)CSC2", "inhibition": "-6.17% (inactive)"}
{"smiles": "CCc1nnc(CNc2cc(Cl)ccc2F)n1C", "inhibition": "-5.8% (inactive)"}
{"smiles": "CC1CCCN(c2nn3c(C(=O)NCCN4CCCCCC4)cc(=O)nc3s2)C1", "note": "(centres undefined)", "inhibition": "-1.82% (inactive)"}
